From PubChem
Pol eta inh-1 = qHTS for Inhibitors of Polymerase Eta. DNA polymerase eta (Homo sapiens), Q9Y253. recombinant Pol eta, fluorescent DNA replication assay. Potency, µM (series often up to 114 µM), hits mostly inhibitors. hit rate 1.2% among 390,000
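Pol eta (10 nM) was preincubated with compounds for 15 min at room temperature, after which fluorescent replication substrate (50 nM final) was added to start the reaction. Fluorescence was read kinetically at 0 and 10 min.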
Pol kappa inh-1 = qHTS for Inhibitors of Polymerase Kappa. DNA polymerase kappa (Homo sapiens), Q9UBT6. purified Pol kappa, fluorescent DNA synthesis assay, 10 min. Potency, µM (titrated, usually from 107 µM), most hits filed as inhibitors. hit rate 0.53% among 400,000
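Activity was followed as the change in fluorescence between reads at 0 and 10 min after starting the reaction with 50 nM substrate. Beforehand, 10 nM polymerase had been preincubated with compound for 15 min at room temperature.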
TDP1 block = qHTS Assay for Inhibitors of Tyrosyl-DNA Phosphodiesterase (TDP1); recombinant TDP1, AlphaScreen DNA substrate cleavage; Potency, µM (series often up to 130 µM), actives largely listed as inhibitors; hit rate 0.28% among 350,000; AID 485290, 2010; note: nearly all actives have a fitted effect of over 40% in size
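Enzyme-compound mixtures sat 15 min at room temperature, followed by a 5 min reaction with 15 nM final substrate and 10 min with AlphaScreen beads. Recombinant human Tdp1 was used at 1 nM final.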
POLB inh = qHTS Assay for Inhibitors of DNA Polymerase Beta; AID 485314, 2010; Pol beta primer extension/strand displacement, fluorescence kinetic; hit rate 1.3% among 340,000; P06746; Potency, µM (highest dose often 114 µM), usual class: inhibitors
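10 nM enzyme + cpd, 15 min RT; start with substrate 50 nM final; read 0 min and after 10 min RT. Corrected, normalized data; 4-parameter Hill curve fit.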
POLI inh = qHTS for Inhibitors of Polymerase Iota; DNA polymerase iota (Homo sapiens), Q9UNA4; Pol iota fluorescent replication assay, 10 min; Potency, µM (highest dose often 115 µM), most hits filed as inhibitors; hit rate 1% among 390,000
Target sequence (Q9UNA4 whole entry, looked up): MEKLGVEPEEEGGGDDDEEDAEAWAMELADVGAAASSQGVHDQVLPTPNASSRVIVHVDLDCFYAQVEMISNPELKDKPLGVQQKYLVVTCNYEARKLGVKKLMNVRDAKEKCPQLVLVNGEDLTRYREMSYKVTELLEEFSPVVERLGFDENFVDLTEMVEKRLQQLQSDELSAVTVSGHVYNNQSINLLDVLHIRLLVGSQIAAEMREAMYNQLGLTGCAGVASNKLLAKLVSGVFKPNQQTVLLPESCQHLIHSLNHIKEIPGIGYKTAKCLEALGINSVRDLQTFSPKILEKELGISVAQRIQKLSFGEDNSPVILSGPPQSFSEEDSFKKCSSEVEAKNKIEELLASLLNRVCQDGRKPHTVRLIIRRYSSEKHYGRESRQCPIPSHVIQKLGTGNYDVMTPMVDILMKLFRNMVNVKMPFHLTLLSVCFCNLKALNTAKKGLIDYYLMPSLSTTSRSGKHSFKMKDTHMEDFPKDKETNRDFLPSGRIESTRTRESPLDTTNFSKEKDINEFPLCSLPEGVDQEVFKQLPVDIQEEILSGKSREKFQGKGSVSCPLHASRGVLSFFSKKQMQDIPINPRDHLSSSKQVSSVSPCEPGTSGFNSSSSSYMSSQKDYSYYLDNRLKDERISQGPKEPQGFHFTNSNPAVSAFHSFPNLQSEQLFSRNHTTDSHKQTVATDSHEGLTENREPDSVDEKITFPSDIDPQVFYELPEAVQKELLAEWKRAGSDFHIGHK
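Pol iota at 10 nM preincubated 15 min with compounds at room temperature; reaction started with fluorescent substrate, 50 nM final. Fluorescence read kinetically at 0 and 10 min; buffer-only wells as negative control.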
FEN1 inhibitor = qHTS Assay for the Inhibitors of Human Flap endonuclease 1 (FEN1); hit rate 0.35% among 390,000; Recombinant FEN1 flap cleavage, fluorescence, 15 min; Potency, µM (series often up to 114 µM), hits mostly inhibitors; P39748; note: nearly all actives have a fitted effect of over 65% in size
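Read-out was taken twice, immediately and after 15 min, following addition of 50 nM substrate to 10 nM FEN1 that had sat with test compound for 15 min at room temperature. Curves came from a four-parameter Hill model.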
PGK validate = qHTS for inhibitors of Phosphogylcerate Kinase: Hit Validation Screen | shares compounds with Pol kappa inh-1 | TbPGK coupled GAPDH assay, Kinase-Glo luminescence | Potency, µM (top dose mostly 57.5 µM), actives largely listed as inhibitors | hit rate 79% among 500; note: nearly all actives have a fitted effect of over 65% in size
Pol iota confirm = qHTS for Inhibitors of Polymerase Iota: Confirmatory Assay for Cherry-picked Compounds; shares compounds with Pol kappa inh-1; Pol iota primer extension, TAMRA/BHQ fluorescence; Potency, µM, most hits filed as inhibitors; hit rate 77% among 1,500
Pol kappa inh-2 = qHTS for Inhibitors of Polymerase Kappa: Confirmatory Assay for Cherry-picked Compounds; shares compounds with Pol eta inh-1; purified Pol-kappa, fluorescent strand-displacement substrate; Potency, µM, hits mostly inhibitors; hit rate 76% among 920; AID 720501, 2013
Pol eta inh-2 = qHTS for Inhibitors of Polymerase Eta: Confirmatory Assay for Cherry-picked Compounds. Pol eta primer extension, TAMRA/BHQ fluorescence, 10 min. shares compounds with Pol eta inh-1. hit rate 64% among 2,600. Potency, µM, hits mostly inhibitors
Large screens that a line does not name were inactive (follow-up assays come after a bar, where shown); ! = not active in a repeat. Most compounds without a hit are left out; they make up all but 2.4% or so of the library. Calls come from the whole dose curve; as a rule, active = well fitted curve in the direction sought with a large enough effect; inconclusive = small, poorly fitted or top-dose-only effect, or another doubt; inactive = no such curve, though single readings can be large; an effect the other way counts as inactive or inconclusive.

Cc1cc(/C=C(\C#N)C(=O)NCc2ccco2)c(C)n1-c1ccc(C(=O)O)cc1	Pol eta inh-1 20µM, Pol kappa inh-1 inconclusive, POLB inh inconclusive, POLI inh 40µM | Pol iota confirm 67 | Pol eta inh-2 27
OCC(CO)(CO)N=Cc1c(O)ccc2ccccc12	POLI inh inconclusive
CCc1ccc(-c2nc3c(=O)n(C)c(=O)nc-3n(CC)n2)cc1	none (no result: Pol eta inh-1, POLB inh) | Pol iota confirm 2.1 | Pol eta inh-2 1.5
CCCN(C(=O)c1cccc(-n2cccc2)c1)c1c(N)n(Cc2ccccc2)c(=O)[nH]c1=O	Pol eta inh-1 11µM, Pol kappa inh-1 28µM, TDP1 block 45µM, POLI inh 10µM (no result: POLB inh) | Pol iota confirm 30 | Pol eta inh-2 43
Cc1c(C)n(C(=O)CSc2nc3ccccc3[nH]2)c2ccccc12	Pol eta inh-1 inconclusive, Pol kappa inh-1 inconclusive, POLB inh 8.9µM, POLI inh inconclusive (no result: TDP1 block) | Pol iota confirm inconclusive | Pol eta inh-2 38
O=C(CSc1nc2ccccc2[nH]1)NCc1ccccc1	none
COc1ccc(-c2nc(-c3ccccn3)ncc2S(C)(=O)=O)cc1	none
Cc1cccc2c1NC(=O)C2=O	Pol eta inh-1 8.9µM, Pol kappa inh-1 50µM, POLI inh 8.9µM, FEN1 inhibitor inconclusive (no result: TDP1 block, POLB inh) | Pol iota confirm 42 | Pol kappa inh-2 15 | Pol eta inh-2 17
O=C1OC(c2cccs2)=N/C1=C/c1ccc(-c2cccc(C(=O)O)c2)o1	Pol eta inh-1 14µM, Pol kappa inh-1 45µM, TDP1 block inconclusive, POLB inh 3.5µM, POLI inh 20µM, FEN1 inhibitor 40µM | Pol iota confirm 38 | Pol eta inh-2 27
Cc1cc(C=O)c(C)n1-c1ccc(Cl)c(C(=O)O)c1	Pol eta inh-1 3.2µM, Pol kappa inh-1 22µM, TDP1 block 45µM, POLB inh 3.2µM, POLI inh 5.6µM, FEN1 inhibitor inconclusive | PGK validate 12µM | Pol iota confirm 11 | Pol eta inh-2 6
O=C(O)c1cccc(-n2cccc2/C=C2\NC(=O)N(Cc3ccc(F)cc3)C2=O)c1	Pol eta inh-1 20µM, Pol kappa inh-1 79µM, TDP1 block inconclusive, POLB inh 11µM, POLI inh 22µM, FEN1 inhibitor inconclusive | Pol iota confirm 67 | Pol eta inh-2 30
Cc1ccc(CN2C(=O)N/C(=C\c3cccn3-c3cccc(C(=O)O)c3)C2=O)cc1	Pol eta inh-1 8.9µM, Pol kappa inh-1 50µM, POLB inh 8.9µM, POLI inh 14µM, FEN1 inhibitor inconclusive | Pol iota confirm 21 | Pol eta inh-2 27
CC(=O)Nc1ccc(S(=O)(=O)N(C)CC(=O)OCC(=O)N2CCN(C(=O)c3ccco3)CC2)cc1	Pol eta inh-1 28µM, Pol kappa inh-1 inconclusive, POLI inh 40µM (no result: TDP1 block, POLB inh) | Pol iota confirm inconclusive | Pol eta inh-2 76
CN(C)C(=O)CCSC(SCCC(=O)O)c1cccc(/C=C/c2ccc3ccc(Cl)cc3n2)c1 (stereo not given)	none (no result: Pol eta inh-1, POLB inh, POLI inh, FEN1 inhibitor)
NS(=O)(=O)c1ccc(N=Nc2c(O)ccc3ccccc23)cc1	Pol eta inh-1 inconclusive
COc1ccc(-c2cc(C(F)(F)F)c3c(n2)sc2c(O)cc(=O)[nH]c23)c(OC)c1	Pol eta inh-1 13µM, Pol kappa inh-1 20µM, POLB inh 56µM, POLI inh inconclusive, FEN1 inhibitor inconclusive | Pol iota confirm 67 | Pol eta inh-2 67
COc1ccccc1NC(=O)COC(=O)c1cc2c(s1)CCC2	Pol eta inh-1 20µM, Pol kappa inh-1 inconclusive, TDP1 block 10µM, POLI inh 32µM (no result: POLB inh) | Pol iota confirm 75 | Pol kappa inh-2 inconclusive | Pol eta inh-2 76
CCS(=O)(=O)N1CCN(Cc2ccccc2OC)CC1	none
CCn1c(SCC(=O)NCc2cccs2)nnc1-c1cccs1	none
O=C1/C(=C/c2ccncc2)SC(=S)N1C1CCCCC1	none
CCCSc1ncc(Cl)c(C(=O)Nc2c(C(=O)Nc3ccc(OC)cc3)oc3ccccc23)n1	none (no result: Pol eta inh-1)
COc1ccc(OC)c(/C=C/c2cc3ccccc3cn2)c1	FEN1 inhibitor inconclusive (no result: Pol eta inh-1, TDP1 block, POLB inh)
Cc1ccoc1C(=O)NCCCNC(=O)c1occc1C	POLI inh inconclusive
COc1ccc(Br)cc1/C=c1\sc2nc(-c3ccco3)nn2c1=O	Pol eta inh-1 3.2µM, Pol kappa inh-1 20µM, POLB inh 4.5µM, POLI inh 8.9µM, FEN1 inhibitor inconclusive (no result: TDP1 block) | Pol iota confirm 60 | Pol kappa inh-2 12 | Pol eta inh-2 30
CCOc1ccc2nc(SCC(=O)NCc3ccc(OC)c(OC)c3)[nH]c2c1	none
CCc1cc2ccc(OC)cc2nc1SCC(=O)N1CCN(C(=O)c2ccco2)CC1	none (no result: TDP1 block)
Cn1c(=O)c2c(n3ncnc13)NC(=O)CC2c1cccc(F)c1 (stereo not given)	none
CSc1ccc(CNC(=O)Cn2nc(N3CCN(c4ccccc4)CC3)ccc2=O)cc1	none
Cc1[nH]n(-c2ccccc2)c(=O)c1N=Nc1cccc([N+](=O)[O-])c1	none (no result: TDP1 block)
O=C(CCCCCn1c(SCc2ccncc2)nc2ccccc2c1=O)NCc1ccco1	Pol eta inh-1 79µM, Pol kappa inh-1 inconclusive, POLB inh 40µM, POLI inh 14µM (no result: TDP1 block) | Pol iota confirm 47 | Pol eta inh-2 76
N#C/C(=C\c1ccc(O)c(O)c1)C(=O)c1ccc(O)c(O)c1	Pol eta inh-1 0.13µM!, Pol kappa inh-1 0.34µM, POLB inh 0.063µM, POLI inh 1.1µM, FEN1 inhibitor 1.4µM (no result: TDP1 block) | PGK validate 0.33µM | Pol iota confirm 0.75 | Pol kappa inh-2 0.38 | Pol eta inh-2 0.67
Cc1cccc(C2=NN(c3ccccc3)[C@H](CO)[C@H]2c2ccc(Cl)cc2)c1	Pol kappa inh-1 inconclusive (no result: POLB inh)
